# According to the supplement of paper PMC10981050:
# Values joined by “and” are separate entries in the source; they are usually repeats but may differ in a detail not shown here. Equal values may be shown once. Where a name gives a salt, the structure may show the parent alone.
# Columns and labels:
# Assay in all cases: cell viability relative to vehicle control; higher = less cytotoxic
# Settings in all cases: 10 µM
# K562 = system: K562
# Summary of the method: (§1)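 After removal of identity-inconsistent compounds, the Selleck bioactive, kinase and epigenetic probe libraries were screened on CRISPR-edited mutant clones and isogenic wild-type clones of four leukaemia lines. Plates were 384-well, each well holding 2000 cells in 50 µL medium and receiving a single 10 µM acoustically dispensed dose. CellTiter-Glo luminescence was read 48 h later, after the supernatant was taken off. Genedata Screener was used to express viability as percent of the on-plate vehicle control.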
# MARIMO = system: MARIMO
# Summary of the method: as §1
# MOLM14 = system: MOLM14
# Summary of the method: as §1
# OCI-AML2 = system: OCI-AML2
# Summary of the method: as §1
Compound,cell viability (K562; SRSF2 genotype: SRSF2 P95H/wt),cell viability (K562; SRSF2 genotype: SRSF2 wt/wt) [%],cell viability (MARIMO; SRSF2 genotype: SRSF2 P95H/wt) [%],cell viability (MARIMO; SRSF2 genotype: SRSF2 wt/wt) [%],cell viability (MOLM14; SRSF2 genotype: SRSF2 P95H/wt) [%],cell viability (MOLM14; SRSF2 genotype: SRSF2 wt/wt) [%],cell viability (OCI-AML2; SRSF2 genotype: P95H/wt) [%],cell viability (OCI-AML2; SRSF2 genotype: wt/wt) [%]
Cc1oncc1C(=O)Nc1ccc(C(F)(F)F)cc1 [Leflunomide],93.4% and 96.5%,86.8,94.9,90.1,102,98.3,80.3,85.1
CC(C)CCCC(C)C1CCC2C3CCC4CC(O)CCC4(C)C3CCC12C (configuration not stated) [Dihydrocholesterol],93% and 100%,92.6,95.2,97.3,90.2,97.6,98.3,97.6
CN1CCc2c(c3ccccc3n2Cc2ccc(C(=O)NO)cc2)C1 [Tubastatin A hydrochloride],77.4% and 88.8%,84.6,67,66.5,43.8,43.6,51.1,49.9
NS(=O)(=O)c1ccc(NC(=S)N2CCN(CC=Cc3ccccc3)CC2)cc1,85.3% and 88.8%,93.5,83.5,76.7,95.3,99.2,64.5,76.5
c1cc(CN2CCCNCCNCCCNCC2)ccc1CN1CCCNCCNCCCNCC1 [Plerixafor],93.9% and 99.1%,99.1,96.2,100,94.8,94.7,103,96.9
O=C(O)CCn1c(O)c(C2=c3cc(Cl)ccc3=NC2=O)sc1=S,87.5% and 92.5%,88.2,84.1,88.7,71.7,83.2,107,116
O=S(=O)(O)Oc1ccc(C(c2ccc(OS(=O)(=O)O)cc2)c2ccccn2)cc1 [Sodium Picosulfate],103% and 102%,108,106,112,103,104,104,101
OCC(CO)N[C@H]1C[C@](O)(CO)[C@@H](O)[C@H](O)[C@H]1O [Voglibose],96.2% and 91.4%,96.6,98.1,104,99.7,97.5,92.3,109
NC(=S)N/N=C/c1ncccc1N [Triapine],75.8% and 77.5%,76.5,20.1,15.3,6.66,1.54,13.1,15.1
